According to the OligoGym collection:

The sequences below were run against CAPRIN1 (assay: pooled miR-30 sensor sort-seq; sequence = guide strand). Conditions: shRNA.
Note: reference of the scale not given here.

Sequence	sensor-assay potency score (higher = more potent)
TAACATATTATGGTACACTGGC	0.119
TTTCTGAATATCTTGACTTAGT	-0.78
TATTGTTTTCTGAATATCTTGA	0.459
TACAGGAACTTGATTAGGCTGA	0.0825
TTACATACTCTGTTGATTCAAC	0.0551
TTGATAGCCAGAGTAATCCCGG	-0.0464
TTGACTGAAAAACACGCTCAAC	-1.28
TTTACATTGATTCCACTGCTAT	-0.568
TTTCTTGTCGATCACCCCGAGA	-1.14
TAGATAATAACTCTTCTGGTAA	-0.812
AATATCTTGACTTAGTGCCATG	-1.68

The sequences below were run against CASK in the same assay as above. Conditions: shRNA.

Sequence	sensor-assay potency score (higher = more potent)
ATTTGTGACTTGACACAGCGGC	0.473
TTTCTCTGTTGATACATCGTCG	-0.203
TATATGTCTCCAATAACTCTAC	-0.605
TAAAGCATTCCATCTGAGCTAT	-0.371
TAAAATACGCTTTAGTTCCTTT	-0.108
TTTTGAAACTGTACCAGCCGAA	-0.413
TAAGATGTCAGACTCCTTCTGC	0.313
TTACATAGATCTGTCGTCCTTT	0.751
TTCATGTGCCACTACGTCGTGA	-0.762
TTGTGCTCTTACATAGATCTGT	0.417
TACATCGTCGTACAACACTGAA	-1.22
TAGTAGTGTGTGAAGATGCTGA	0.139

The sequences below were run against CASP8 in the same assay as above. Conditions: shRNA.

Sequence	sensor-assay potency score (higher = more potent)
TTTACTTTCAATAACCACCCTG	0.433
ATAGTCGTTGATTATCTTCAGC	-0.538
TTCTGAAATCTGATAGAGCATG	-1.4
TACTGTGCAGTCATCGTGGGGC	0.503
TTCTTCTGAAATCTGATAGAGC	-0.601
TAATAGATGATCGACCCTCCGC	-0.463
TTTTGCAAAATTGTGATTGTTG	0.0045
TTGATTTGGGCACAGACTCTTT	-0.862
TTTCTGCTGAAGTCCATCTTTT	-1.01
TTCATAGTCGTTGATTATCTTC	-0.794
TTACTTTCAATAACCACCCTGG	0.486
ATAGATAACAATCTGAATCATA	-0.657
TTCATAGTTCACTTCAGTCAGG	-0.715
TTAGTGTGAAAGTAGGCTGAGG	-0.589
TATTAATAGATGATCGACCCTC	-0.244
ATCTGATAGAGCATGACCCTGT	-0.509
